A selection: hits, their analogues and other compounds. The true share with any hit is near 3.5%.
MITF inh: human MITF inhibition, primary screen. O75030. AlphaScreen MITF homodimerization, bead proximity signal. AID 1259374. 650,000 tested, 0.91% active. inhibition, % at 2.6 µM; in the data active means inhibition above about 50%;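 further: 0% = vehicle wells with protein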
GPR151 ag: activates the human receptor GPR151; Q8TDV0; PathHunter beta-arrestin GPR151 cells, luminescence; activation, % at 11.2 µM; 650,000 tested, 1% active; AID 1508602; in the data active means activation above about 4.9%;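 further: 0% = median of compound wells and 100% = cells with positive control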
TEAD-YAP inh: TEAD-YAP interaction inhibition | HEK-TIYL cells, TEAD-Gal4/YAP UAS-luciferase luminescence | 640,000 tested, 1.4% active | AID 1259422 | inhibition, % at 9.12 µM; in the data active means inhibition above about 32%;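 further: 0% = median of test compound wells and 100% = reference inhibitor wells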
FBW7 act: activators of human E3 ligase FBW7; Q969H0; AlphaScreen FBW7–phospho-cyclin E peptide binding, activator screen; AID 1259310; 650,000 tested, 0.13% active; normalized activity (activation), % at 26.1 µM; in the data active means normalized activity above about 1.9%;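 further: purified mutant Fbw7 with reduced substrate affinity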
GPR151 conf act: human GPR151 activation, confirmation screen; shares compounds with GPR151 ag; GPR151 PathHunter beta-arrestin cells, luminescence, 90 min; % of EA-reagent control over plate median; 6,700 tested, under 10 active; activation, % at 11.2 µM;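 active means mean percent activation across replicates above the confirmation screen cutoff of 4.91%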
GPR119 counter: GPR119 activation, counter-screen for GPR151 activators; shares compounds with GPR151 ag; GPR119 PathHunter beta-arrestin cells, luminescence, 90 min; 0 = compound-well median, 100 = enzyme-acceptor control; activation, % at 11.2 µM; 6,700 tested, 0.3% active; AID 1508611;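 active means mean percent activation in the counterscreen above 29.09%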;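 further: counterscreen on off-target GPR119 to flag nonselective hits from the GPR151 activator screen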
An asterisk follows results filed as active; . = no result given.

SMILES | MITF inh | GPR151 ag | TEAD-YAP inh | FBW7 act | GPR151 conf act | GPR119 counter
O=C(Cn1nnnc1CN1CCCCCC1)N1CCCCC1c1cccnc1 (centres undefined) | 9.2 | 5.7* | 5.5 | 0.2 | 1.0 | 10.1
CC(=O)n1c(SCC(=O)Nc2ccc(C(C)C)cc2)nc2ccccc21 | -0.6 | 6.8* | -10.9 | -0.3 | 0.4 | 12.5
CC(C(=O)Nc1ccc(Br)cn1)N1Cc2ccccc2C1=O (centres undefined) | -0.6 | 7.2* | 84.7* | -0.1 | 0.0 | -1.7
CCCCNC(=O)C1CCCN(S(=O)(=O)c2ccc3c(c2)oc(=O)n3C)C1 (centres undefined) | -2.9 | -0.4 | -5.5 | 0.1 | . | .
O=C(Nc1nnc(-c2ccco2)o1)c1nc2ccccc2s1 | 4.5 | 4.9* | -31.0 | -0.1 | 0.5 | -1.3
C=CCNC(=O)/C(C#N)=C/c1c(Oc2ccc(OC)cc2)nc2ccccn2c1=O | 2.1 | -5.3 | -5.6 | 0.2 | . | .
CC(C)NC(=O)CN1C(=O)COc2ccc(C(C)(C)C)cc21 | 1.1 | 5.8* | -4.7 | -0.1 | 0.4 | 8.2
COc1ccc(OC)c(S(=O)(=O)N2CCN(CC(=O)c3ccco3)CC2)c1 | 3.0 | 6.8* | 3.4 | 0.1 | 0.2 | -7.3
COc1ccc(C)cc1S(=O)(=O)N1CCN(c2ccc(-c3ccncc3)nn2)CC1 | 7.7 | -2.4 | 0.8 | 0.3 | . | .
CC(=O)c1ccc(OCC(O)CN2CCCCC2C)cc1 (centres undefined) | -22.2 | 5.2* | 0.0 | 0.1 | -0.7 | -12.2
Clc1ccc(N2CCN(Cc3ccco3)CC2)cc1 | 25.6 | 5.0* | 0.6 | 1.0 | 0.3 | 6.6
O=C(Cc1ccc(F)cc1)N1CCC(O)(c2ccccn2)CC1 | 13.8 | 10.7* | -4.7 | 0.3 | 0.6 | 13.1
O=C(Nc1cccc(Cl)c1)c1ccc(N2CCN(CCO)CC2)c([N+](=O)[O-])c1 | 4.2 | 1.9 | -30.6 | 0.0 | . | .
CCC(C)Nc1nc(Oc2ccc(C(=O)OC)cc2)nc(N(C)C)n1 (centres undefined) | 2.8 | -0.6 | -10.5 | -0.3 | . | .
COc1ccc(C2Oc3c(OC)cccc3C3CC(c4ccco4)=NN32)cc1OC (centres undefined) | 1.8 | 7.6* | -64.5 | 0.0 | -0.8 | -2.0
Cc1ccc(NC(=O)NCC2CCCN2S(=O)(=O)c2ccc(C)cc2)cc1 (centres undefined) | 0.4 | 5.8* | -35.4 | 0.1 | -0.8 | -17.6
COc1cc(C(=O)Nc2cccc(-c3nc4ncccc4o3)c2)ccc1OCc1ccc(Cl)cc1 | 13.1 | 0.2 | 6.4 | 0.2 | . | .
CC(C)(C)c1ccc2c(c1)N(CC(=O)NC1CCCCCC1)C(=O)CO2 | 7.4 | 5.5* | -9.0 | -0.1 | 1.3 | 1.6
COc1cccc(-c2ccnc(-n3ncc(C(=O)NCc4ccccn4)c3C3CC3)n2)c1 | 14.3 | 0.4 | 13.6 | -0.3 | . | .
O=C1NC(CC(=O)N2CCC(C(=O)c3nc4ccccc4s3)CC2)c2ccccc21 (centres undefined) | 9.4 | 5.1* | 6.4 | 0.6 | -0.7 | -7.1
COCCn1c(=NC(=O)CCS(=O)(=O)c2ccccc2)sc2cc(OC)ccc21 | 2.0 | 6.7* | 1.5 | 0.2 | 0.0 | 6.4
CC(=O)Nc1ccc2c(c1)N(CCC(C)C)C(=O)C(C)(C)CO2 | 3.3 | 0.3 | -3.8 | 0.6 | . | .
O=C1C(=Cc2ccccc2I)C(=O)c2ccccc21 | -3.4 | -0.1 | -1.4 | -0.5 | . | .
CCCS(=O)(=O)N1CCN(Cc2nc(C(C)(C)C)cs2)CC1 | -2.3 | 8.8* | -1.3 | 0.2 | 0.6 | 3.8
O=C(NC(=S)Nc1ccc(Oc2ccc(Cl)cc2)cc1)c1cccs1 | 2.8 | -0.5 | 14.7 | -0.1 | . | .
SMILES | MITF inh | GPR151 ag | TEAD-YAP inh | FBW7 act | GPR151 conf act | GPR119 counter
CCOC(=O)c1cccc(-n2c(C)cc(/C=C3/SC(=S)N(CC(=O)O)C3=O)c2C)c1 | 7.5 | 1.2 | -6.3 | -0.1 | . | .
Cc1ccc(C(C)C)cc1OCCOCCNCCN(C)C | -19.3 | 5.1* | 11.5 | 0.0 | -0.6 | -0.7
c1nc(NCC2CCCO2)c2c3c(sc2n1)CCC3 (centres undefined) | -2.7 | 7.6* | -0.9 | -0.3 | 0.0 | 5.9
COC(=O)COc1ccccc1NC(=O)CC(=O)c1ccccc1 | 13.3 | -1.1 | -4.7 | 0.4 | . | .
O=C(CSc1nc2cc(C(=O)NCC3CCCO3)ccc2c(=O)n1Cc1ccco1)NC1CCCCC1 (centres undefined) | -9.0 | 5.2* | -0.8 | 0.1 | -0.5 | -2.4
CC(C)(C)NS(=O)(=O)c1cc(Br)cnc1N | -7.3 | -0.2 | -3.0 | -0.1 | . | .
